# A selection: hits, their analogues and other compounds. The true share with any hit is near 2.9%.
# Mcl1 Bid PPI: Mcl-1/Bid interaction inhibition | Q07820 | TR-FRET Mcl-1/Bid-Dy647 peptide binding, 1536-well | inhibition, % at 21.7 µM | 220,000 tested, 0.97% active;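 active means compounds that cut the binding signal by more than half at the single screening dose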;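 further: His-tagged Mcl-1 with europium anti-His antibody binding Bid BH3 peptide; 0% = Mcl-1 plus peptide wells and 100% = peptide-only wells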
# Target sequence (Q07820 whole entry, looked up): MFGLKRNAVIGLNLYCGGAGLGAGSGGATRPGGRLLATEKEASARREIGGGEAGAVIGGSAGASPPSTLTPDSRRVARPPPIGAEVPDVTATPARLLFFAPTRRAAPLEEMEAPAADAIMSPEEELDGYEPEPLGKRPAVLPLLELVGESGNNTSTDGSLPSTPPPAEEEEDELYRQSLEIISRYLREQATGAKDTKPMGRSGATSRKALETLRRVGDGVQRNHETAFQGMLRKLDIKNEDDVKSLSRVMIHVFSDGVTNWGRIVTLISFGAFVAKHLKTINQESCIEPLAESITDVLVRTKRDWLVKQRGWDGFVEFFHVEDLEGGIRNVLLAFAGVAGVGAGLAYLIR
# Bim-Mcl-1: disrupts Bim peptide binding to human Mcl-1. Q07820. 190,000 tested, 0.1% active. inhibition, % at 10 µM. Bead-based flow cytometry, Bim peptide-Mcl-1 binding; in the data active means inhibition above about 40%;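 further: 0% = no compound tracer wells and 100% = peptide blocker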
# 14-3-3 Bad inh: disrupts binding of bovine 14-3-3 zeta to phospho-Bad peptide; inhibition, % at 21.7 µM; TR-FRET 14-3-3zeta/Dy647-pBad peptide displacement, 1 h; AID 781; 220,000 tested, 0.71% active;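 active means inhibition above about 70%, limit read from the data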;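 further: 0% = full 14-3-3 plus peptide FRET controls and 100% = background without 14-3-3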
# Target sequence (P63103 whole entry, looked up): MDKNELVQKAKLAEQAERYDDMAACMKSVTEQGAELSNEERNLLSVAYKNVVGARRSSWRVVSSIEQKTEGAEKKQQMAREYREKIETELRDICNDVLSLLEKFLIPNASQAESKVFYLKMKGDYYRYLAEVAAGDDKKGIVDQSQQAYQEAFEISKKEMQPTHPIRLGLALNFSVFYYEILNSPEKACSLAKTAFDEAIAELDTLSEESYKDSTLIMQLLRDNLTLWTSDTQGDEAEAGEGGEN
# Mcl1 Noxa PPI: Mcl-1/Noxa interaction inhibition | Q07820 | TR-FRET Mcl-1/Noxa peptide binding, 2 h | inhibition, % at 21.7 µM | 220,000 tested, 1.5% active | AID 1022;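 active means compounds that cut the protein-peptide binding signal by more than 50% relative to plate controls in a single-dose test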;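 further: His-tagged Mcl-1 with rhodamine Noxa BH3 peptide and terbium anti-His antibody; 0% = Mcl-1 plus Noxa peptide wells and 100% = peptide-only wells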
# Pf gamet viab: P. falciparum stage V gametocyte viability inhibition; 150,000 tested, 0.065% active; AID 743093; P. falciparum stage V gametocytes, ATP luminescence, 24 h; inhibition, % at 10.9 µM;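 active means inhibition above the mean plus 3 SD of compounds within the control limits, set per campaign, cut at about 38% in these data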;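 further: 0% = DMSO wells and 100% = medium only without gametocytes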
# Hck-Nef inh: inhibitors of human Hck kinase activated by Nef. Recombinant Hck-YEEI plus Nef, Z-Lyte FRET kinase assay. inhibition, % at 20 µM. 220,000 tested, 0.68% active. AID 463187;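 active means Hck-Nef kinase inhibition above about 50%, limit read from the data; inactive means inhibition below that limit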;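 further: 0% = DMSO with Hck plus Nef and 100% = Hck alone without Nef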
# Starred values were filed as active, the others as inactive; / = not tested or not shown.
SMILES,Mcl1 Bid PPI,Bim-Mcl-1,14-3-3 Bad inh,Mcl1 Noxa PPI,Pf gamet viab,Hck-Nef inh
CN(CCOc1ccc(NS(C)(=O)=O)cc1)CCc1ccc(NS(C)(=O)=O)cc1,84.3*,1.0,-0.4,1.1,/,/
CC(=O)OC[C@H]1O[C@@H](n2ncc(=O)[nH]c2=O)[C@H](OC(C)=O)[C@@H]1OC(C)=O,-0.5,0.0,71.4*,10.3,/,-1.8
CSc1cccc(NC(=O)c2nnn(Cc3ccccc3)c2N)c1,-6.1,-2.0,4.5,-18.1,/,1.3
C=C(C)Cn1c(SCC(=O)O)nnc1-c1ccc(C(C)(C)C)cc1,-20.9,0.0,9.8,0.7,/,-0.6
O=C(OCCOc1ccc(Br)cc1)c1cnccn1,-21.2,-1.0,-6.6,-5.5,-1.7,-0.2
CCN(CC)c1cc(C(F)(F)F)nc(-c2ccccn2)n1,37.9,1.0,-4.0,33.5,-8.8,-0.5
O=C(CCSc1nc(-c2ccco2)cc(C(F)(F)F)n1)NCCc1ccccc1,-7.7,-1.0,0.8,8.8,/,1.3
CCC(=O)c1cc2c(C)cc(=O)oc2c(C)c1O,-37.2,-4.0,10.2,0.4,/,-0.9
Cc1cc(C)n(CC(=O)N/N=C/c2ccc3c(c2)OCO3)n1,-10.9,0.0,-14.8,8.1,/,1.8
COc1ccccc1N1C(=O)C2ON(c3ccccc3)C(c3ccc(N(C)C)cc3)C2C1=O (centres undefined),-5.7,11.0,2.9,77.7*,/,0.4
O=C(Nc1nccs1)c1cn(-c2ccccc2)nc1-c1ccncc1,-91.4,-1.0,28.8,-46.0,69.2*,-7.1
Cc1ccc(Nc2c(-c3ccc(C)o3)nc3cnccn23)cc1,-7.8,-2.0,-1.1,51.1*,/,17.5
CCN(CC)CCCN1C(=O)C(O)=C(C(=O)c2sc(C)nc2C)C1c1ccco1 (centres undefined),5.9,-9.0,-14.9,-5.7,/,1.5
O=C(Nc1ccc2nc3ccccc3nc2c1)c1ccccc1,33.0,7.0,3.6,81.4*,/,2.1
O=C(CSc1nnc(-c2csc3c2CCCC3)o1)Nc1ccccc1,-3.8,-1.0,10.6,-18.1,/,0.0
Cn1c(=O)c2c(nc(OCc3ccc4c(c3)OCO4)n2Cc2ccccc2Cl)n(C)c1=O,50.8*,-4.0,3.9,3.5,/,2.0
Oc1ccc(/C=N/Nc2nc(-c3cccnc3)nc3ccccc23)c(O)c1,-10.6,/,82.8*,84.1*,-4.7,-22.1
c1ccc(Nc2cccc3c(Nc4ccccc4)cccc23)cc1,5.5,/,5.7,50.5*,0.6,14.7
O=C(CN1C(=O)C2CCCCN2C(=O)c2ccccc21)Nc1ccc(F)cc1 (centres undefined),0.8,0.0,-2.9,15.2,14.5,-9.6
CCN1CCN(Cc2ccc(NC(=O)c3cc(NC(=O)C4=NN(c5ccccc5)C(=O)C4)cc(OC)c3)cc2C(F)(F)F)CC1,-39.4,/,60.4,68.5*,-20.8,33.8
O=C(COc1ccc2c(c1)CCC2)N1CCc2ccccc21,90.1*,2.0,1.0,49.1,-5.1,0.7
COC(=O)c1ccc(Oc2coc3cc(OCc4ccc([N+](=O)[O-])cc4)ccc3c2=O)cc1,94.5*,0.0,-0.6,55.3*,-33.0,12.5
O=[N+]([O-])c1ccc(C2Nc3cccc4cccc(c34)N2)cc1,-63.6,-9.0,1.2,67.4*,-18.0,0.1
CC(C)c1ccc(/C=N/NC(=O)c2cccc(Cl)c2)cc1,-3.5,-2.0,-10.0,8.2,-9.5,4.7
CC1(C)C(=O)OC(c2cccs2)C2(CCCCC2)C1=O (centres undefined),-16.5,0.0,-0.5,12.0,/,-1.3
SMILES,Mcl1 Bid PPI,Bim-Mcl-1,14-3-3 Bad inh,Mcl1 Noxa PPI,Pf gamet viab,Hck-Nef inh
CCCc1cc(NCCCCO)n2c(nc3ccccc32)c1C#N,-19.6,-5.0,-5.8,1.3,5.0,96.9*
Cc1cc2cc(CNC(=O)c3ccc(Br)o3)ccc2n1C,-81.4,/,7.2,59.1*,/,45.8
O=C(Nc1ccccc1Cl)c1cnccn1,-23.4,1.0,-1.7,83.2*,-13.3,-9.7
CCOc1cccc2sc(Cl)nc12,-22.1,-4.0,-4.5,11.7,4.1,-8.9
Cc1ccc2nc(/C(C#N)=C\c3ccc([N+](=O)[O-])o3)[nH]c2c1,51.6*,0.0,5.5,66.0*,/,2.9
O=C(Nc1ccc(Cl)c([N+](=O)[O-])c1)c1cnccn1,-70.3,-3.0,-6.1,64.2*,1.1,9.4
Cc1c(Cc2ccccc2)sc(/N=C/c2ccc3ccccc3c2)c1C(N)=O,-15.7,-6.0,-5.7,-6.3,/,-0.3
O=C(CCN1C(=O)c2ccccc2C1=O)CN1CCOCC1,-28.3,0.0,-1.4,20.7,-16.9,6.5
O=[N+]([O-])c1ccccc1/C=N\Nc1nccs1,/,/,/,/,-8.3,/
CCOC(=O)C1CCCN(c2ccc(NC(=O)c3snc4c(=O)[nH]c(C)nc34)cc2)C1 (centres undefined),2.5,0.0,1.0,84.1*,2.3,-1.1
O=C(Nc1ccc(Br)cc1)c1cc([N+](=O)[O-])cc([N+](=O)[O-])c1,/,/,/,/,16.0,/
Clc1ccc2nc(CN3CCCCC3)cn2c1,-2.2,-3.0,35.8,9.2,-14.4,7.3
O=C(O)CC(CC(=O)O)c1ccsc1,/,/,/,/,-0.1,/
Cc1cccc(NC(=O)CSc2nnc(-c3ccco3)c(-c3ccco3)n2)c1,-18.5,-1.0,20.3,96.4*,-12.0,46.2
CC(CCc1ccccc1)NCc1ccncc1 (centres undefined),-6.2,0.0,89.6*,34.4,/,-0.3
O=C(Nc1nnc(C2CC2)s1)C1CC(=O)N(c2ccc3c(c2)OCCO3)C1 (centres undefined),-67.5,-30.0,-4.7,10.5,-5.3,3.4
CC1CCN(S(=O)(=O)N2CCC(C(=O)NCCC3=CCCCC3)CC2)CC1,-23.9,0.0,-3.6,12.0,/,-17.8
CCn1c(SCC(=O)NCc2ccco2)nc2ccccc2c1=O,-47.5,1.0,-0.1,17.0,9.6,22.7
O=C1C2C3C=CC(C3=C(c3ccccc3)c3ccccc3)C2C(=O)N1CCO (centres undefined),-2.4,-8.0,-11.3,14.0,7.2,0.8
COCCNC(C(=O)Nc1ccc([N+](=O)[O-])cc1Br)c1ccccc1 (centres undefined),-1.7,-3.0,-10.9,13.0,-14.5,1.1
CC(C)(C)c1ccc(C(=O)N/C(=C\c2cccs2)C(=O)NCc2ccco2)cc1,-6.6,-3.0,-7.9,16.0,-9.8,-0.6
CCC1CCCCN1S(=O)(=O)c1ccc(S(=O)(=O)N(Cc2ccccn2)CC2CCCO2)cc1 (centres undefined),-14.9,1.0,-6.1,90.0*,-18.9,-0.2
COc1ccccc1NC(=O)CC(c1ccc(OC(C)C)cc1)c1ccccc1OC (centres undefined),-26.4,-19.0,-6.3,-11.2,/,2.6
CCC(Oc1ccccc1F)C(=O)Nc1ccc2c(c1)n(C)c(=O)n2C (centres undefined),/,/,/,/,1.8,/
CN(C)c1ccc(/C=N/n2c(-c3cccnc3)n[nH]c2=S)cc1,-17.0,-1.0,-3.8,55.5*,2.5,22.5
CC(C)CNC(=O)c1cccc(NC(=O)c2ccc(Cl)c([N+](=O)[O-])c2)c1,-14.5,45.0*,-1.6,4.6,16.7,-1.6

# Assay outcomes: PubChem, several laboratories
